High-throughput results as filed in PubChem.
Kir21 block: Kir2.1 (mouse) channel inhibition | P35561 | HEK293-Kir2.1, FluxOR thallium flux fluorescence; active compounds read low | B-score at 10 µM | actives 0.85% (n = 310,000) | AID 1672;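 active = fluorescence ratio B-score at or below minus 3 SD of library scores, with starting-brightness B-score within 2 SD, cut at about -4.2 in these data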;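 note: channel flux triggered by added potassium and thallium sulfate stimulus; B-score of peak minus minimum fluorescence over baseline after thallium stimulus; more negative B-score means stronger Kir2.1 block with less thallium influx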
Target sequence (P35561 whole entry, looked up): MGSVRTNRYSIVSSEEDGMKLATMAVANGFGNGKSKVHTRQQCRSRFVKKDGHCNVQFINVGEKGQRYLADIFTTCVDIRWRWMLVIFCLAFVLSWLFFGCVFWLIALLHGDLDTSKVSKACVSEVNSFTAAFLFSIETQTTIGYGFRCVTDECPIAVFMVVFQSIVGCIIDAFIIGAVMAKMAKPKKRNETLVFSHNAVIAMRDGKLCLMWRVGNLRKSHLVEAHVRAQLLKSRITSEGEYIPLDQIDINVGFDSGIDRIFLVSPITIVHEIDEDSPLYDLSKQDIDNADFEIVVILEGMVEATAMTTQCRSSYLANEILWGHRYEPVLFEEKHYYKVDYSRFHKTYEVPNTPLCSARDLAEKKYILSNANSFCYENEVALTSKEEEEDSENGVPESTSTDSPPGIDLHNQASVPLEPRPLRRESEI
Rce1 inhib: yeast Ras-converting enzyme inhibition; AID 2563; calls only; actives 0.27% (n = 290,000); yeast membranes, quenched prenylated peptide cleavage fluorescence; Q03530;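 active = fall in fluorescence gain of 50% or more versus controls, with final raw signal at or below 3038400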
FID counter: counter-screen for HCV NS3 helicase inhibitors: DNA intercalator displacement; DNA fluorescent intercalator displacement, fluorescence; AID 1845; inhibition, % at 7.9 µM; actives 0.17% (n = 290,000); in the data active = inhibition above about 37%;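 note: higher means more ethidium bromide displaced from hairpin DNA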
PfM18AAP inh: blocks P. falciparum M18 aspartyl aminopeptidase | recombinant PfM18AAP, H-Glu-NHMec fluorogenic cleavage | inhibition, % at 7.35 µM | actives 1.2% (n = 290,000) | AID 1822;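 active = inhibition above the campaign mean inhibition over all tested compounds plus 3 SD, cut at about 28% in these data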
Large screens that a line does not name were inactive. Hits are enriched below; roughly 2.3% of the tested compounds scored in any of these assays.

O=C(OCCCOC(=O)c1ccc(O)cc1)c1ccc(O)cc1	Kir21 block -4.9
C[C@@H](CN1C2=NC[C@H](Cc3ccccc3)N2C[C@H]1Cc1ccc(O)cc1)NC(=O)CCC1CCCCC1	Kir21 block -4.5
CCN(CC)CCNC(=S)Nc1ccc2nc(N3CCCC3)cc(C)c2c1	FID counter 49
Cc1ccc(S(=O)(=O)Nc2ccccc2F)cc1C(=O)OC(C)C(=O)N1CCOCC1 (configuration not stated)	none (no result: FID counter, PfM18AAP inh)
CCC(C)NS(=O)(=O)c1cc2c3c(c1)CCN3C(=O)CC2 (configuration not stated)	none
CC(C)(CO)NCc1ccccc1OCC(=O)Nc1ccccc1	none
N#C/C(=C\c1cccc(Oc2ccccc2)c1)C(=O)N1CCOCC1	Kir21 block -13
Cc1cnn(CCC(=O)NNC(=S)Nc2ccc(F)cc2)c1	none
CCCCC[n+]1cccc2c3ccccc3ccc21	Rce1 inhib active
Cc1cc(C)c(-c2cc(C(=O)Nc3cc(C)ccc3C)[nH]n2)c(O)c1	none
COc1ccc(CN(C)CC(O)COc2ccc(C(=O)c3ccccc3)cc2)c(OC)c1OC (configuration not stated)	Kir21 block -4.28
C=CCN1C(=O)C2(NNc3ccccc3O2)c2ccccc21 (configuration not stated)	PfM18AAP inh 31
CCOc1ccc(CN(C)C(=O)[C@H](C)NC(=O)c2ccco2)cc1OC	none
COc1ccc(Cc2nc(C(=O)Nc3ccccc3)cs2)cc1	none
OC(CNCc1ccccc1)(c1ccccc1)c1ccccc1	Kir21 block -4.6
CC[N+](C)(C)CC/C=C1/c2ccccc2Sc2ccc(Cl)cc21	none
c1ccc(CC2=NCCN2)cc1	none
CN(C)CC/C=C1\c2cc(F)ccc2CSc2ccccc21	none
O=C(O)CSc1nnc(Cc2ccccc2)n1-c1ccccc1	none
CCCCNC(=O)c1cn(CC)c2cc(N3CCN(C)CC3)c(F)cc2c1=O	none (no result: Rce1 inhib)
Cn1c(SCc2ccccc2)nnc1-c1ccncc1	none
COc1ccc(NC(=S)NCCc2ccccc2OC)c(OC)c1	Kir21 block -5.65
C=CCc1cccc(/C=N/n2cnnc2)c1O	PfM18AAP inh 30.1
CCc1nc(Nc2ccc(N3CCN(C(C)=O)CC3)cc2)c2oc3ccccc3c2n1	Rce1 inhib active
COc1ccc(-c2oc3ccc(N4CCOCC4)cc3c2/C=C/c2ccc(OC)c(OC)c2)cc1	Rce1 inhib active
O=C(O)C1CCCC2CN3CCc4c([nH]c5ccccc45)C3C(O)C21 (configuration not stated)	PfM18AAP inh 28.2
O=C(CN1CCOCC1)Nc1ccccc1Sc1ccccc1	Kir21 block -6.3
COc1ccc(C(C)NC(=O)c2ccccc2)cc1 (configuration not stated)	none
COc1ccc(S(=O)(=O)N(C)c2ccccc2)c2cccnc12	Kir21 block -5.1
COc1ccc(CCNC(=O)c2ccc3ccccc3n2)cc1	none
COc1ccc(CNS(=O)(=O)c2c(C(=O)N3CCCCCC3)c(C)n(C)c2C)cc1	none
CC(=O)N(Cc1c(C)nn(-c2ccccc2)c1Cl)c1ccc(Cl)cc1	Kir21 block -5.1
Clc1ccc(C2=Nc3cc(Cl)ccc3OC2)cc1	none
O=[N+]([O-])c1ccc(NCCNS(=O)(=O)c2ccccc2)c(C(F)(F)F)c1	Kir21 block -5.8
Cc1ccc(S(=O)(=O)N(C)CC(=O)O/N=C(\N)c2cccc(Br)c2)cc1	none
CC(=O)Nc1ccc(Nc2nc(-c3sc(NC(C)=O)nc3C)cs2)cc1	none
CN(C)CC/C=C1\c2ccccc2Sc2cc(F)c(Cl)cc21	Kir21 block -4.8 (no result: FID counter, PfM18AAP inh)
CN(C)CC/C=C1/c2ccc(F)cc2Sc2ccc(Cl)cc21	Kir21 block -6.9 (no result: Rce1 inhib, FID counter, PfM18AAP inh)
NC(=O)CSc1nnc(-c2ccccn2)n1Cc1ccco1	none
CCc1ccccc1NC(=O)c1cccc(N2C(=O)C3C4CCC(C4)C3C2=O)c1 (configuration not stated)	none
O=C(Cc1cccs1)NNC(=S)NC(=O)c1ccc(F)c(F)c1	PfM18AAP inh 44
CC1CCCN(CCOCCOc2ccc(Br)cc2Cl)C1 (configuration not stated)	none
Cc1cccc(OCC(=O)Nc2nnc(S(=O)(=O)N3CCCCCC3)s2)c1	none
Cc1cccc(C(=O)N2CCCC(N3CCN(c4ccc(F)cc4)CC3)C2)n1 (configuration not stated)	none
COc1cc(CNCCc2ccccc2F)ccc1OCc1ccc(Cl)nc1	none
CCNC(=S)NNC(=O)CCn1cc(C)cn1	Rce1 inhib active
O=C(NCCO)Nc1ccc2nc(-c3ccco3)c(-c3ccco3)nc2c1	PfM18AAP inh 37 (no result: Kir21 block, Rce1 inhib)
O=S(=O)(NC1c2cccc3cccc(c23)C1N1CCNCC1)c1ccc(Cl)cc1 (configuration not stated)	FID counter 43
CCc1ccc(CNCc2ccc(F)cc2)cc1	Kir21 block -6.9
CCOC(=O)c1c(-c2ccccc2)oc2ccc(O)c(CN3CCCC3)c12	Kir21 block -11.9
CC(C)(C)c1cc(CCC(=O)NCc2cccnc2)cc(C(C)(C)C)c1O	Kir21 block -5.1
COc1cc(/C=C2/SC(=S)N(c3c(C)n(C)n(-c4ccccc4)c3=O)C2=O)ccc1O	PfM18AAP inh 33
O=C(CN1CCN(C/C=C/c2ccccc2)CC1)NCc1ccccc1	none (no result: Rce1 inhib)
COc1cccc(/C=N/NC(=O)c2nnn(-c3nonc3N)c2C(C)C)c1OCc1ccc(F)cc1	Rce1 inhib active
CCOc1cc(CNC2CCCC2)cc(Cl)c1OCc1ccccc1	Kir21 block -8.8, FID counter 39
COc1ccc(Nc2nc(N)c3ccccc3n2)c(OC)c1	Kir21 block -5.1
Cc1ccc2c(c1)N=C(c1ccc(Cl)cc1)CO2	PfM18AAP inh 29
CCOC(=O)N/N=C/c1ccccc1F	none
COc1ccc(S(=O)(=O)N2CCOc3ccccc32)cc1	none
CC(COc1ccccc1Cc1ccccc1)N1CCCCC1 (configuration not stated)	Kir21 block -5.8 (no result: FID counter, PfM18AAP inh)
COc1cc(OC)c(NS(=O)(=O)c2cc(Br)cnc2N)cc1Cl	Kir21 block -5.81
CCCN1CCc2c(sc(NC(=O)c3ccc(S(=O)(=O)N(C)c4ccccc4)cc3)c2C(N)=O)C1	none
COc1cccc(-c2ccc(NC(=O)C3CCCN(Cc4ccc(CO)o4)C3)cc2)c1 (configuration not stated)	none
O=C(NCCN1CCN(c2ccccc2)CC1)Nc1ccccc1Br	none
COc1cc(F)c(S(=O)(=O)N2CCOc3ccccc32)cc1OC	Kir21 block -5.3
COc1ccc(-n2nc(C(=O)NCC(=O)NCc3ccc(F)cc3)c3ccccc3c2=O)cc1	Rce1 inhib active
O=C(Cc1noc2ccccc12)NNC(=S)Nc1ccc(Cl)cc1	none
CCOC(=O)C1CCCN(S(=O)(=O)c2cc3[nH]c(=O)c(=O)[nH]c3cc2C)C1 (configuration not stated)	Rce1 inhib active
Cc1ccc(CN2C(=O)c3ccccc3Sc3ccc(C(=O)NCCCN4CCOCC4)cc32)cc1	FID counter 37 (no result: Kir21 block)
